Most compounds without a hit are left out; they make up all but 21% or so of the library.
IL-1B inflam inh – inhibitors of inflammasome signaling (IL-1 beta secretion); THP-1 LPS/ATP IL-1B secretion, AlphaLISA, 16 h; stronger effect = lower value; activity change, % at 57.5 µM; 360,000 tested, 4.7% active; AID 743279; in the data active = activity change below about -50%; inconclusive = mostly about -30% to -49%
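THP-1 cells pretreated 1 hr with compounds (up to 57.5 uM final), then stimulated with LPS (250 ng/mL final) plus ATP (1.25 mM final); secreted IL-1B measured by AlphaLISA after 16 hr, decreased signal indicating inhibition.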
RORgamma inh – blocks mouse ROR gamma transcriptional activity | P51450 | Drosophila S2 Gal4-RORgamma UAS-luciferase reporter, 20 h | Potency, µM (top dose mostly 53.6 µM), without a hit: at the highest dose activity change, negative = inhibition, hits mostly inhibitors | 310,000 tested, 5.4% active | AID 2551; note: potency is the fitted concentration of half-maximal effect; nearly all actives have a fitted effect of over 60% in size
Target sequence (P51450 whole entry, looked up, the tested form may be a part): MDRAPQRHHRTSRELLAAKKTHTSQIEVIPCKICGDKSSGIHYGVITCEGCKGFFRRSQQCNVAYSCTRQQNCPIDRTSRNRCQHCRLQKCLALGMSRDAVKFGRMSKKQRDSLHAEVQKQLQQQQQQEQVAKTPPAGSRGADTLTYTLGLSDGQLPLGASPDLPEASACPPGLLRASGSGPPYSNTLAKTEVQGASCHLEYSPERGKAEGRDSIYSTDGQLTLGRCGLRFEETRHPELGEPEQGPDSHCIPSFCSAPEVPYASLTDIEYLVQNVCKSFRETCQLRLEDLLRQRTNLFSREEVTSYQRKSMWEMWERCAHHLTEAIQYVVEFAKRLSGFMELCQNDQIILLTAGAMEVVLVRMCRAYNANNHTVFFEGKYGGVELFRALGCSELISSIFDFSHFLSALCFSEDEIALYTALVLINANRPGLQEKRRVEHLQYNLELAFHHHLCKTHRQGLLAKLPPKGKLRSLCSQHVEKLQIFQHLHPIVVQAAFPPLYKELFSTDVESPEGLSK
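ROR gamma transcriptional activity was tracked as Gal4-UAS luciferase output in stably transfected Drosophila Schneider cells, with compound added 1 hr before 700 uM copper sulfate induction and a 20 hr ambient-temperature incubation.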
ELG1 repair inh – inhibitors of ELG1-dependent DNA repair in HEK293T cells. HEK293T ELG1-luciferase reporter, luminescence, 16 h; DNA damage induced by 5-fluorouridine. Potency, µM (titrated, usually from 46.1 µM), without a hit: at the top dose activity change, negative = inhibition, usual class: inhibitors. 330,000 tested, 2.3% active; note: potency is the fitted concentration of half-maximal effect; nearly all actives have a fitted effect of over 55% in size
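Reporter activity after DNA damage by 5-fluorouridine is monitored. Compound-treated cells incubate 16 hr at 37 °C, then ONE-Glo is added for 30 min before luminescence reading.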
VP16 counter – inhibits Gal4-VP16 luciferase reporter, ROR gamma counter-screen; Drosophila S2 Gal4-VP16 UAS-luciferase, luminescence, 20 h; 310,000 tested, 3.5% active; Potency, µM (series often up to 53.6 µM), for the others: at the highest dose activity, negative = inhibition, most hits filed as inhibitors;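 note: Gal4-VP16 expression switched on by copper sulfate through the metallothionein promoter; potency is the fitted concentration of half-maximal effect; nearly all actives have a fitted effect of over 50% in size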
DT40 TDP1 no CPT – qHTS for Inhibitors of human tyrosyl-DNA phosphodiesterase 1 (TDP1): qHTS in cells in absence of CPT; 420,000 tested, 15% active; Potency, µM (titrated, usually from 46.2 µM), without a hit: at the top dose activity change, negative = growth inhibition, actives largely listed as inhibitors; DT40 Tdp1-/- hTDP1 cells, no CPT, ATP luminescence, 48 h; note: potency is the fitted concentration of half-maximal effect; nearly all actives have a fitted effect of over 55% in size
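Growth kinetics read by CellTiter-Glo luminescence after ≥48 hr at 37 °C. Cells: DT40 Tdp1-/- stably carrying human TDP1, 400 per well, compound exposure in the absence of CPT (DMSO vehicle).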
TDP1 cell CPT – growth inhibition of DT40 Tdp1-/-;hTDP1 cells with camptothecin (screen for TDP1 inhibitors) | chicken DT40 Tdp1-/-;hTDP1 cells + 20 nM CPT, ATP luminescence, 48 h | Potency, µM (doses to about 46.2 µM), for inactives: at the highest dose activity change, negative = growth inhibition, actives largely listed as inhibitors | 420,000 tested, 12% active | AID 686979; note: potency is the fitted concentration of half-maximal effect; nearly all actives have a fitted effect of over 55% in size
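Cell growth measured by CellTiter-Glo luminescence after a minimum 48 h, 37 C compound exposure with 20 nM CPT in Tdp1-knockout DT40 cells stably expressing hTDP1, seeded 400/well; qHTS titration format.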
Numbers without * were called inactive; ? = inconclusive; nt = not tested or not shown. Unless noted, calls come from the whole dose curve; as a rule, active = well fitted curve in the direction sought with a large enough effect; inconclusive = small, poorly fitted or top-dose-only effect, or another doubt; inactive = no such curve, though single readings can be large; an effect the other way counts as inactive or inconclusive. % is set by controls: 0 for no effect and ±100 for the full control effect.

SMILES	IL-1B inflam inh	RORgamma inh	ELG1 repair inh	VP16 counter	DT40 TDP1 no CPT	TDP1 cell CPT
O=C(NCCS(=O)(=O)c1ccc(Br)cc1)c1ccc(Cl)cc1	-7	0%	-1%	-6%	-2%	-15%
O=C(CSc1n[nH]c(Cc2ccccc2)n1)Nc1ccccc1Br	5	0%	7%	0%	?	-12%
O=c1c2ccccc2nc(-c2ccc(Cl)c(Cl)c2)n1O	27	?	-19%	?	5.2µM*	6.5µM*
CCOc1cc(CNc2ccc(S(N)(=O)=O)cc2)cc(Cl)c1OC	-10	40%	?	0%	?	?
COc1ccc(CN(Cc2cc3cccc(C)c3n3nnnc23)C(=O)N2CCOCC2)cc1	7	0%	-7%	1%	?	16µM*
COc1ccc2nc(NC(=O)c3ccc(S(=O)(=O)N4CCC(C)CC4)cc3)sc2c1	nt	nt	nt	nt	?	3%
COc1ccc(C(=O)c2ccc(OC)cc2OC)cc1	34	-2%	?	-7%	5.8µM*	-102%
CCOc1ccc2ncc3c(-c4ccccc4)nn(CC(=O)Nc4cccc(F)c4)c3c2c1	nt	nt	nt	nt	-11%	-7%
Cc1ccc(C)c(NC(=S)N2CCC(C(=O)c3ccc(F)cc3)CC2)c1	0	nt	nt	nt	-27%	-1%
Cc1ccc2nc(C3CCCN(C(=S)Nc4ccccc4C)C3)[nH]c2c1 (stereo unspecified)	-2	?	3%	?	21µM*	?
Nc1ncnc2c1ncn2[C@@H]1O[C@H](C(=O)NS(=O)(=O)c2ccccc2[N+](=O)[O-])[C@@H](O)[C@H]1O	23	nt	nt	nt	?	?
Cc1ccc(N2CCN(C(=O)c3cccn4c(=O)c5ccc(Cl)cc5nc34)CC2C)cc1 (stereo unspecified)	nt	nt	nt	nt	2%	-27%
Cc1ccc(NC(=S)N2CCN(S(=O)(=O)c3ccc(C)cc3)CC2)cc1	-19	13µM*	-5%	-16%	-17%	-19%
COc1ccc(-c2c[n+]3c(n2-c2ccccc2)SCC3)cc1OC	44	1%	-22%	2%	?	-2%
COc1ccc(OC)c(NC(=O)c2cc3ccccc3o2)c1	-3	28%	6%	4%	-1%	-20%
CC(C)(C)OC(=O)N1CCC(c2c(C(=O)NCC3CCN(C4CCCC4)C3)cnn2-c2ccccc2)CC1 (stereo unspecified)	-14	8%	0%	2%	-11%	?
O=c1cnc2cnc(Nc3ccccc3)nc2n1C1CC1	nt	?	nt	-6%	?	-34%
CCOC(=O)[C@H](Cc1ccc(O)cc1)NC(=O)c1ccccc1	nt	1.4µM*	nt	?	nt	nt
CCOC(=O)c1c(C)n(C)c2cc(Br)c(C(=O)OC)cc12	-12	-11%	-10%	-3%	?	-18%
CCOc1ccc(/C=C2/Sc3ccc(C(=O)N4CCN(C(=O)c5ccco5)CC4)cc3N(C)C2=O)cc1OC	nt	9%	21µM*	-12%	nt	nt
CCCc1cc2c(=O)c(-c3ccc4c(c3)OCCO4)coc2cc1OS(C)(=O)=O	-54*	?	?	-15%	?	?
COc1cccc(N2CCN(C(=O)c3cccc(NC(=O)c4nsc5ccccc45)c3)CC2)c1	nt	nt	nt	nt	21µM*	?
N#C/C(=C(/O)COC(=O)c1ccc(O)cc1)c1nc2ccccc2[nH]1	25	12%	?	2%	-9%	-17%
CCOc1ccc2[nH]c3c(N4CCN(C(=O)c5ccco5)CC4)ncnc3c2c1	-11	-7%	-11%	-6%	13µM*	16µM*
CCNC(=S)Nc1cccc(S(=O)(=O)Nc2ccccc2OC)c1	11	?	0%	?	23µM*	?
